The target in this assay is AMP-activated protein kinase, AMPK (Homo sapiens) (UniProt P54646+O43741+P54619+Q9UGJ0+Q9Y478+Q13131+Q9UGI9). Briefly: AMP-dependent Kinase enzyme assay. An in vitro enzyme assay that detects ADP turnover that is directly proportional to AMPK activity. This uses naive AMPK that is activated during the assay with MK-8722. The conditions noted are these: 30 µM. Details: scale not given: direction of the effect not stated beside the values. It is filed as functional.
For the molecule `Cn1c(N2CC[C@H](O)C2)nc2cc(C(N)=O)ccc21`, the Percent Effect came to 21.4%. Turning to `O=C(Cc1cccnc1)N1CCCC(c2cc(C(F)(F)F)[nH]n2)C1` (stereo not given), the Percent Effect was determined as 2.17%. Regarding `CCc1cc(CNC(=O)c2cc(NC(=O)C(C)C)ccc2Cl)[nH]n1`, the Percent Effect was 0.911%.

Take `N#CC1COCCN1C(=O)c1ccc2[nH]ccc2c1` (stereo not given): the Percent Effect was determined as 7.92%.

Take `CC1CCCN(c2ncc(-c3ccccc3F)c(-c3nccn3C)n2)C1` (stereo not given): the Percent Effect was 9.01%.

As to `COc1ccc(CN(C)C(=O)CN2CC(n3cc(C)cn3)C2)cc1F`, the Percent Effect is -3.71%.

Consider `Cc1ccc(-c2noc(Cn3nc(C(N)=O)ccc3=O)n2)cc1`, for which the Percent Effect is 5.62%. Turning to `Cc1nc2n(n1)CC(Nc1nc(C(F)(F)F)nc3ccccc13)CC2` (stereo not given), the Percent Effect worked out at 1.51%. Next, `CCOc1cccc(CN(Cc2cnn(C)c2)CC(C)C)c1O`: -9.84%; `CC(CN(C)Cc1cccc(-n2cccn2)c1)C(F)(F)F` (stereo not given): -9.02%; `CN(C)c1nc(N)nc(CN2CCC(c3ccccc3)CC2)n1`: -6.86%.

As to `C=Cn1ncc(CN2CCC(c3ncc(Cl)cc3S(C)(=O)=O)CC2)c1C`, the Percent Effect is -0.153%. Turning to `CC(C)C(C(N)=O)c1cccc(Cl)c1` (stereo not given), the Percent Effect is -2.67%. In the case of `CC(C)c1nccc(CN(C)Cc2cccc(-n3cccn3)c2)n1`, the Percent Effect is -3.37%. Take `CCc1n[nH]c(C(=O)N2CCC3(CCCN(CCOC)C3=O)C2)c1C` (stereo not given): the Percent Effect is 6.73%. In the case of `COc1cc(Cl)cc(CN2CCCC(N3CCOCC3)C2)c1OC` (stereo not given) it was 4.12%. With `Cc1nnc(NC(=O)NCCN(C(=O)OC(C)(C)C)C2CC2)s1`, the Percent Effect was -6.8%.

Regarding `CN(Cc1csc(-c2cccs2)n1)Cc1cccnc1N`, the Percent Effect was found to be 3.93%. Next, `CCOCCNC(=O)CCC1CCCO1` (stereo not given): 2.99%; `O=C1NCCN(Cc2cccnc2)C1CC(=O)N1CCc2n[nH]cc2C1` (stereo not given): -26.7%; `CN(C)c1ncccc1CNC(=O)NCC(c1cccs1)N(C)C` (stereo not given): -9.48%. In the case of `O=C(Nc1cccc(F)c1)NC1CCN(Cc2ccncc2)CC1` it was 1.71%; in that of `CN(Cc1cccs1)Cc1nnsc1Cl`, 12.6%; in that of `CC(C)c1nc(CN(C)C(=O)C(O)c2ccc(Cl)cc2)cs1` (stereo not given), -2.36%.

For `CCc1cc(=O)[nH]c(-c2ccc(NCCC(C)O)nc2)n1` (stereo not given), the Percent Effect was -6.17%. Take `CC(CC(F)(F)F)NCc1ccccc1-n1ccnc1` (stereo not given): the Percent Effect was -3.96%. In the case of `Cc1cnn(CCNCC(=O)N2CCN(c3ccccc3)CC2)c1` it was -5.8%; in that of `O=C(O)c1ccn(-c2ccccc2NC(=O)c2ccccc2Cl)n1`, 5.51%; in that of `CCOCCC(=O)Nc1cccc(Cl)c1C(N)=O`, 1.82%. Regarding `Cc1cc(N2CCN(Cc3ccsc3)C(CCO)C2)nc(N)n1` (stereo not given), the Percent Effect was found to be 0.121%. Take `CS(=O)(=O)NC1CCN(Cc2coc(-c3ccc(Cl)cc3)n2)CC1`: the Percent Effect amounted to 1.23%. Turning to `O=C1NCCN(Cc2ccccc2)C1CC(=O)N1CCc2n[nH]cc2C1` (stereo not given), the Percent Effect is -20.4%.

As to `CN1CCN(C)C(CNc2c(C#N)cnc3ccc(Cl)cc23)C1` (stereo not given), the Percent Effect came out at 8.02%. As to `CCCn1nnnc1COC(=O)C1Cc2cc(Cl)ccc2O1` (stereo not given), the Percent Effect came out at 6.63%.

As for `OC(CNCc1nnc2ccccn12)c1ccc2c(c1)OCO2` (stereo not given), the Percent Effect came to 9.33%.

On to `CN(Cc1cnc(N)nc1)C(=O)C1CCN(C(=O)C2CCCC2)CC1`, for which the Percent Effect is -0.173%. Next, `COc1cc(N(C)CCCn2nc(C)cc2C)ncn1`: 13.8%.

For `COc1ccc(C(=O)N2C[C@@H](O)[C@H](NCCc3ncccc3C)C2)cc1`, the Percent Effect was -1.16%. Next, `O=S(=O)(NC1CCN(CC(F)(F)F)C1)c1cc(F)cc(F)c1` (stereo not given): 4.84%. In the case of `O=C(Cn1nc2ccccc2n1)N1CCCC(O)(CN2CCCC2)C1` (stereo not given), the Percent Effect was -2.27%.

Values taken from ChEMBL document CHEMBL3988442, “University of Dundee, Small-Polar-MMV Screening Library” (2021).
